# Results from PubChem BioAssay (NCATS).
# Records with an inconclusive call do not appear. A call without a number means that no potency is given here. Active and inactive are the calls of the source. The call rests on the fitted dose curve; in most records, active means well fitted activation curve with a large enough effect; inconclusive means small, poorly fitted or top-dose-only effect; inactive means no such curve, though single readings can be large or run the other way.
# Molecular target: Arylsulfatase A (Homo sapiens) (UniProt P15289)
# Assay: qHTS screen for enhancers of Arylsulfatase A (ASA1): LOPAC Validation Assay (AID 720538)
# Settings: ASA enzyme activity, LOPAC qHTS enhancer assay; series mostly up to 57.5 µM
# How it was run: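 MLD patient fibroblasts (SV40, ASA-I179S), 1536-well; adhere 6 hrs; cpd 48h, 37 degree C, 5% CO2; pNCS 0.5mM final in lysis buffer, 14h RT; stop 1N NaOH final; fluor. Ex525/Em598.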
# Potency means the concentration at half of the fitted maximal effect.
# Sequence of Arylsulfatase A (Homo sapiens) (P15289 whole entry, looked up): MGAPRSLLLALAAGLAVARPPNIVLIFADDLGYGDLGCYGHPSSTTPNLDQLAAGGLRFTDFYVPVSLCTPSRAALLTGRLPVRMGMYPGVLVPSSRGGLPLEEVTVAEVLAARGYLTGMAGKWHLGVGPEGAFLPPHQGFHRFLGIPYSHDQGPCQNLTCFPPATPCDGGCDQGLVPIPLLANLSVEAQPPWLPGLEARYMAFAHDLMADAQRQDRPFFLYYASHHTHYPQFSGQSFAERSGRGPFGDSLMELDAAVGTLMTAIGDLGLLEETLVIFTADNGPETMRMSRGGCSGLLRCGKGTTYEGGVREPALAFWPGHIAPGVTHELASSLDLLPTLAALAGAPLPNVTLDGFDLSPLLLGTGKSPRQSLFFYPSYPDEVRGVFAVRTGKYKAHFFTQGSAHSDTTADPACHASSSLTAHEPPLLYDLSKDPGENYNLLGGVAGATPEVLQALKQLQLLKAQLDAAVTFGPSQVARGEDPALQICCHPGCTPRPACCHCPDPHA
row,Structure (SMILES),Potency
1,CC(=O)c1c(O)c(C)c(O)c(Cc2c(O)c3c(c(C(=O)/C=C/c4ccccc4)c2O)OC(C)(C)C=C3)c1O,inactive
2,C=CCN1CCC23c4c5ccc(O)c4O[C@H]2C(=O)CC[C@@]3(O)C1C5 (some centres undefined),inactive
3,CCCN(CCC)[C@@H]1CCc2cccc(O)c2C1,inactive
4,CCCn1c(C)c(C(=O)c2ccc3ccccc3c2)c2ccccc21,inactive
5,CC1(C(=O)O)C2CCC(O2)C1(C)C(=O)O (centres undefined),inactive
6,NC(CCCCCP(=O)(O)O)C(=O)O (centres undefined),inactive
7,C=CCN1C[C@@H](C)N([C@H](c2ccc(C(=O)N(CC)CC)cc2)c2cccc(OC)c2)C[C@@H]1C,inactive
8,CN1CCC(c2c[nH]c3ccc(O)cc23)CC1,inactive
9,CN(N=O)c1ccc(O)c(O)c1,3.01 µM (active)
